Assay results taken from PubChem BioAssay (Tox21).
Activity calls are given as the source filed them. Where a call stands in place of a potency, no number is given. Calls follow the shape of the full dose curve. Starred links: 1 amine or outer side, 2 acyl side, 3 side chain; linkers in the order of their positions; H or OH if unused. Positions of bridges follow the written chain, without caps; N, C: chain ends. Non-standard residues stand in square brackets, D forms with d. Residues, ends and D or L forms follow the SMILES beside them. Chains are numbered I, II in the order given. Actinocin(9to1) = Cc1c2oc3c(C)ccc(C(=O)[*:1])c3nc-2c(C(=O)[*:2])c(N)c1=O; NMeV = CN[C@H](C(=O)O)C(C)C; Sar = CNCC(=O)O

Target: Acetylcholinesterase (Homo sapiens) (UniProt P22303)
Sequence (P22303 whole entry, looked up): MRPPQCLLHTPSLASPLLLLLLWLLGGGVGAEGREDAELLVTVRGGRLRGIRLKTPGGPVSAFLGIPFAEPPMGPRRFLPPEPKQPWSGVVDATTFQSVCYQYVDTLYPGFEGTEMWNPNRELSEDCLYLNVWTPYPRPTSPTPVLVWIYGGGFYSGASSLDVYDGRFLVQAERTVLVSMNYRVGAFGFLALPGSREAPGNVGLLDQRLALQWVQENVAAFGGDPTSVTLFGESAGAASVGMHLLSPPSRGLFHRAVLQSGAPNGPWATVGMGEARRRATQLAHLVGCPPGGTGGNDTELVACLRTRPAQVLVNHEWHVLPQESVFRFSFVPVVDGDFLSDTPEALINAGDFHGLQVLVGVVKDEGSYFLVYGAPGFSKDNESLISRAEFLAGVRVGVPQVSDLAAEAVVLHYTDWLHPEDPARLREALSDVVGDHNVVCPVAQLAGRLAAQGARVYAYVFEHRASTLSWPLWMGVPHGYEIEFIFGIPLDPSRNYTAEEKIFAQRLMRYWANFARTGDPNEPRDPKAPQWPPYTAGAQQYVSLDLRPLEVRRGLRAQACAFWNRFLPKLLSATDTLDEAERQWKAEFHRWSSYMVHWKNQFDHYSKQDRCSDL
Assay: Acetylcholinesterase (AChE) small molecule antagonists: enzyme-based qHTS assay with human liver microsomes (AID 1347399); also: nearly all actives have a fitted effect of over 60% in size
Conditions: Potency: qHTS inhibition; outcome: qHTS inhibition; series mostly up to 115 µM
In short: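 Recombinant human AChE (50 mU/mL in the enzyme mix) and human liver microsomes (0.25 mg/mL final) were preincubated with compound and NADPH (0.25 mg/mL final) for 30 min at 37 C. Acetylthiocholine/DTNB was then added; thiocholine was read colorimetrically after 10 min at room temperature.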

| Compound | Potency |
| --- | --- |
| CC1=C(/C=C/C(C)=C/C=C/C(C)=C/CO)C(C)(C)CCC1 | inactive |
| CCOC(=O)Cn1cccc1-c1nc(-c2ccc(OC)cc2)c(-c2ccc(OC)cc2)s1 | inactive |
| O=c1[nH]c(=O)c2ccccc2o1 | inactive |
| CCN(Cc1cccnc1)C(=O)c1cccc(Cl)c1[C@]1(C)C(=O)N(Cc2ccc(OC)cc2OC)c2ccc(Cl)cc21 | inactive |
| CC(=O)N[C@@H](CS)C(=O)O | inactive |
| NS(=O)(=O)c1cc(C(=O)O)cc(N2CCCC2)c1Oc1ccccc1 | inactive |
| COC(C)CCO (configuration not stated) | inactive |
| CC(C)OB(OC(C)C)OC(C)C | inactive |
| CCCCCOC(=O)CCC | inactive |
| Cc1cc(C)c(C(=O)O)c(C)c1 | inactive |
| CCO/C=C1\N=C(c2ccccc2)OC1=O | inactive |
| COCC(O)CO (configuration not stated) | inactive |
| CCc1cccc(CC)c1N(COC)C(=O)CS(=O)(=O)O | inactive |
| Cc1ccc(S(=O)(=O)N=C=O)cc1 | inactive |
| C[C@]12CCC(=O)C=C1CC[C@@H]1[C@@H]2[C@@H](O)C[C@@]2(C)[C@H]1CC[C@]2(O)C(=O)CO | inactive |
| CCCCCCCCCC(=O)OC | inactive |
| Cc1c2oc3c(C)ccc(C(=O)N[C@@H]4C(=O)N[C@H](C(C)C)C(=O)N5CCC[C@H]5C(=O)N(C)CC(=O)N(C)[C@@H](C(C)C)C(=O)O[C@@H]4C)c3nc-2c(C(=O)N[C@@H]2C(=O)N[C@H](C(C)C)C(=O)N3CCC[C@H]3C(=O)N(C)CC(=O)N(C)[C@@H](C(C)C)C(=O)O[C@@H]2C)c(N)c1=O (I: T[dV]P[Sar][NMeV] / II: T[dV]P[Sar][NMeV]; ester I:1-I:C, II:1-II:C; linker I:N-II:N via Actinocin(9to1)) | inactive |
